# Source: PubChem BioAssay
# aSyn 5UTR act: Activators via SNCA 5'UTR binding, MLPCN | alpha-synuclein 5'UTR reporter, activators screen | activity score, % (tested at 7.5 µM), hits read low | 300,000 compounds, 7.1% hits | AID 1814, 2009; in the data active = activity score below about -60%
# * hit, by the source's call. Only a sample is shown.
SMILES,aSyn 5UTR act
Cc1ccc(C(=O)c2cc3ccccc3o2)cc1[N+](=O)[O-],-119*
O=C(N/N=C/c1ccc(Cl)cc1)c1sccc1OCc1ccc(F)cc1,73
CCCC(=O)Nc1cc(C)c2c(=O)oc3ccccc3c2n1,-74*
CSc1nnc(-c2ccc(Cl)cc2Cl)o1,-120*
CCCc1cc2c(=O)c(-c3ccc4c(c3)OCCO4)coc2cc1OC(=O)c1ccco1,-287*
Cc1ccc(NC(=O)C(=O)NCc2ccccn2)cc1,-110*
CN1CCc2c(sc(/N=C/c3cc(Cl)ccc3O)c2C#N)C1,-157*
CC1Cc2ccccc2N1C(=O)COc1ccc2c(c1)OCO2 (stereo not drawn),-91*
COc1cccc(/C=N/NC(=O)c2cc3cc([N+](=O)[O-])ccc3s2)c1O,107
Cc1ccc(-c2nc(C)c(C(=O)O)s2)cc1,-208*
Fc1ccc(/C=N/Nc2nccnc2Cl)cc1,-120*
Brc1ccc2nc(N3CCN(c4ccccc4)CC3)sc2c1,-143*
Cc1ccc2nc(-c3ccc(-c4ccccn4)s3)cn2c1,-111*
Cc1ccc(NC(=O)OCc2cccs2)cc1,-191*
O=C(COc1ccccc1)Nc1nccs1,-100*
Cc1cccc(NC(=O)COc2ccc(Br)cc2/C=N/O)c1,-167*
Cc1cccc(/C=C/C(=O)c2ccc(NC3=NCCCS3)cc2)c1,-220*
O=C(Nc1ccc2c(c1)CCC2)c1c(F)cccc1Cl,-159*
CSc1ccc(C2Nc3ccccc3-c3cc(C)nn32)cc1 (stereo not drawn),-101*
O=C(CNS(=O)(=O)c1cccs1)N1CCc2ccccc2C1,-72*
CCN(CC)c1ccc(/C=N/NC(=O)Nc2nonc2N)cc1,-78*
CCOc1ccc(C(=O)Nc2cccc([N+](=O)[O-])c2)cc1Br,-138*
O=C(NCCO)c1ccc2c3n(nc2c1)-c1ccccc1CO3,-105*
O=[N+]([O-])c1ccc(C(O)CSC(=S)N2CCCCC2)cc1 (stereo not drawn),-181*
C/C(=N\NC(=O)c1sccc1C)c1cccnc1,-200*
SMILES,aSyn 5UTR act
CC1(C)CCC(=O)N2CC[C@H]3C[C@H](OC(=O)Nc4ccccc4)C[C@@H]1[C@H]32,-116*
Cc1nc(SCC(=O)N2CCc3ccccc32)n[nH]1,-68*
CC(=O)Nc1cccc(C(=O)NCCc2ccco2)c1,-76*
O=C(O)c1ccc(-c2nc(-c3ccccc3Cl)cs2)cc1,-118*
Cc1cc2nc(-c3ccc(SCC(=O)N4CCc5ccccc54)nc3)[nH]c2cc1C,-220*
Cc1csc(NC(=O)c2oc3ccccc3c2C)n1,-68*
COc1ccc(-c2coc3cc(O)ccc3c2=O)cc1,-134*
Cc1nn(-c2nc3ccccc3[nH]2)c(=O)c2ccccc12,115
Cc1cccc(Nc2nc(-c3ccccc3)c(C(=O)Nc3cccnc3)s2)c1,-143*
COc1cc(C2=NOC(C(=O)Nc3ccc4c(c3)OCO4)C2)cc(OC)c1OC (stereo not drawn),-64*
Cc1ccc(-c2nnc(SCC(=O)N3CCCC3)o2)cc1C,-83*
CCOC(=O)c1ccc(N=Nc2c(C)c(C#N)c(O)[nH]c2=O)cc1,-74*
CCC1=Nc2cc(C(=O)NCC3CCCO3)ccc2Sc2ccc(Cl)cc21 (stereo not drawn),-74*
COc1ccc(COc2cccnc2N)cc1,-91*
Cc1cccc(OCc2n(CC(=O)OC3CC(C)CCC3C(C)C)c3ccccc3[n+]2C)c1 (stereo not drawn),60
CCc1ccccc1NC(=O)Nc1ccc2c(c1)OCO2,-79*
COC(=O)c1ccc(CN2C(=O)NC3(CCCCC3)C2=O)cc1,-124*
COc1ccc(/C=C\C(=O)Oc2cccc(/C=N/NC(=O)Cc3ccc(OC)c(OC)c3)c2)cc1,-87*
Cn1cnnc1SCc1ccc(-c2ccc(Br)cc2)o1,-72*
Cc1cccc(NC(=O)/C(C#N)=C/c2ccccc2O)n1,-140*
C=CCn1c(=O)c(C(=O)Nc2ccccc2S(N)(=O)=O)c(O)c2ccccc21,-156*
O=C(NCCC1CCCCN1S(=O)(=O)c1ccc(Cl)cc1)C(=O)NCc1ccncc1 (stereo not drawn),62
Cc1ccnc(NC(=S)NC(=O)c2cccs2)c1,-270*
COc1ccc(/C=N/NC(=O)c2ccn[nH]2)cc1CSc1ccccn1,-67*
Cc1ccc(C(=O)Nc2ccc(-c3csc(C)n3)cc2)cc1,-138*
SMILES,aSyn 5UTR act
CC(=O)c1cc2c(=O)c3cc(C)ccc3oc2nc1C,-184*
O=C(CSc1cccs1)Nc1ccc(Cl)cc1,-116*
Oc1cccc(/C=N/N=C/c2cccc(O)c2O)c1O,-70*
Cc1cccc(Nc2nc3ccccc3s2)c1C,-181*
C#CCOc1ccc(/C=C2\SC(=S)N(Cc3cccnc3)C2=O)cc1,-82*
COc1ccccc1NC(=O)c1sc(Cl)nc1C,-69*
O=C(CC(Nc1ccc(F)cc1)c1ccccc1)c1ccccc1 (stereo not drawn),-89*
CC1(C)CC(CCNC(=O)CCl)(c2ccccc2)CCO1 (stereo not drawn),-63*
Cc1cccc(C2NC(=O)c3c(sc(C)c3C)N2)c1O (stereo not drawn),-87*
O=C(CNc1ccc(Br)cc1)c1ccc(Br)s1,-68*
O=C(/C=C/c1ccc(Br)cc1)c1ccc(NC2=NCCCS2)cc1,-99*
Cc1cccc(-c2noc(C3CCCCC3)n2)c1,-150*
CC(=O)Nc1cccc(-n2nnc(SCC(=O)c3ccccc3)n2)c1,-121*
CC1CC1c1ccc(/C=C(\C#N)C(=O)Nc2cccc(Cl)c2Cl)o1 (stereo not drawn),-111*
CCN1CCN(c2cc(C)c3cc(NC(=O)c4ccc(OC)c(OC)c4)ccc3n2)CC1,-72*
Fc1cc2[nH]c(=S)[nH]c2cc1Cl,42
COc1nc(-c2ccccc2)ccc1-c1noc(C)n1,-112*
CCOc1ccc(N(CC(=O)Nc2ccccc2C)S(=O)(=O)c2c(C)noc2C)cc1,59
O=C(NNC(=S)Nc1ccc(Cl)cc1)c1ccccc1,-87*
Nc1nc(-c2ccccc2)cs1,-97*
COc1cccc(Oc2nnnn2-c2ccccc2)c1,-180*
CN(C)S(=O)(=O)c1ccc(C(=O)NCCSc2ccccc2)cc1,-115*
COc1ccc2oc(C(=O)c3ccccc3)c(N)c2c1,-174*
N#Cc1ccsc1NC(=O)c1ccc(Cl)c([N+](=O)[O-])c1,-116*
CC1CCc2c(sc(NC(=S)NC(=O)c3ccccc3)c2C#N)C1 (stereo not drawn),-74*
SMILES,aSyn 5UTR act
CC(=O)Nc1ccc(-c2cc3ccccc3o2)cc1,-147*
Cc1ccc(-n2ncc3c(NNC(=O)c4ccco4)ncnc32)cc1Cl,-166*
COC1=C(Nc2ccc(OC)cc2)C(=O)c2ccccc2C1=O,-161*
Cc1cc(C)c(C#N)c(SCc2cn3ccccc3n2)n1,-88*
CNc1nc(N/N=C/c2cc3c(cc2[N+](=O)[O-])OCO3)nc(Nc2ccccc2)n1,74
O=C(N/N=C/c1ccccc1Cl)c1cccc(F)c1,-138*
c1ccc2nc(-c3ccc(N4CCOCC4)cc3)ccc2c1,104
Oc1ccc(-c2nc3ccccc3s2)cc1,-68*
COc1cc(O)oc1C=Nc1ccc(C(F)(F)F)cc1,-89*
Cc1cccc(N/N=C(\C(N)=O)C2=NC(C)(C)Cc3ccccc32)c1,59
CC(=O)Nc1cccc(-c2csc(Nc3cc(C)ccn3)n2)c1,-63*
O=[N+]([O-])c1ccccc1-c1ccc(C(=S)N2CCCCC2)o1,-107*
CCCS(=O)(=O)c1cnc(C2COc3ccccc3O2)nc1N (stereo not drawn),68
Cc1ccc(Nc2n[nH]c(C)c2[N+](=O)[O-])cc1C,-164*
CC(C)Cn1c(/C=N/Nc2nc3ccccc3[nH]2)nc2ccccc21,-337*
